# Measurements as given in PubChem BioAssay (EPA / NIEHS).
# Records with an inconclusive call do not appear. Calls of active or inactive are those of the source. Rule for the calls: active = hit-call score of the fitted dose curve at least 0.9, where 1 is the maximum; inconclusive = response in the unintended direction; inactive = score below 0.9.
# Target: Cellular tumor antigen p53 (Homo sapiens) (UniProt P04637)
# Experiment: TOX21_p53_BLA_p4_ratio: Tox21 HCT-116 p53 Agonism Beta-lactamase Assay, Ratio, Phase 4 (AID 2283601)
# In short: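 HCT116 cells carrying an inducible beta-lactamase reporter were plated at 4000 cells/well, rested 5 h, then exposed to compounds in DMSO (217-fold dilution) for 16 h at 37C. CCF4-AM substrate was loaded 2 h at room temperature; 460/530 nm emission ratio scored gain-of-signal versus DMSO.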
# Sequence of Cellular tumor antigen p53 (Homo sapiens) (P04637 whole entry, looked up): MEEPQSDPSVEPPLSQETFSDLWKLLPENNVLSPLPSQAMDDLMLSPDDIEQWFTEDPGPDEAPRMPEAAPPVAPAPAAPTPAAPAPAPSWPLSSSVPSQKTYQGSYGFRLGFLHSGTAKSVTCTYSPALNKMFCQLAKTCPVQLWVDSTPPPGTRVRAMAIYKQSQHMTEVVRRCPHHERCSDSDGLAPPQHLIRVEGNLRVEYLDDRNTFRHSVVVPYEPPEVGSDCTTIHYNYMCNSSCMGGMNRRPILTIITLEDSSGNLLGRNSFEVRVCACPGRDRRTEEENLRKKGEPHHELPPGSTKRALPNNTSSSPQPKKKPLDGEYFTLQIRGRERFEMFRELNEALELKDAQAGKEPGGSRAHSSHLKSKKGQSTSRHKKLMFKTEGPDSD
SMILES,outcome,AC50
CC(C)CC(C)CC(O)CC(C)C (centres undefined),inactive,
CC(=O)OCCCc1ccccc1,inactive,
O=C(CC(=O)c1ccccc1)c1ccccc1,inactive,
NC1CCCCC1N (centres undefined),inactive,
CC1(C)O[C@@H]2[C@@H](CO[C@@]3(COS(N)(=O)=O)OC(C)(C)O[C@@H]23)O1,inactive,
OCCc1ccccc1,inactive,
CN(C)C(=S)SC(=S)N(C)C,inactive,
Cc1cc(=O)oc2cc(N(C)C)ccc12,,53.6 µM (active)
C1CCCCC1,inactive,
CCC(Cl)C(Cl)C(Cl)CC(Cl)C(Cl)C(C)Cl (centres undefined),inactive,
CC1(C)O[C@@H]2C[C@H]3[C@@H]4CCC5=CC(=O)C=C[C@]5(C)[C@@]4(F)[C@@H](O)C[C@]3(C)[C@]2(C(=O)CO)O1,inactive,
O=C(O)COCC(=O)O,inactive,
C=CCOC(=O)CCCCCC,inactive,
C=C(C)C(=O)OCCOCCOCCOC(=O)C(=C)C,inactive,
C=C(CC(=O)O)C(=O)O,inactive,
CCCCCCOC(=O)CCC,inactive,
C=Cc1ccc(C)cc1,inactive,
Cc1ncc([N+](=O)[O-])n1CCO,inactive,
COCCc1ccc(OCC(O)CNC(C)C)cc1 (centres undefined),inactive,
C=C(C)C(=O)OCCOCCOCCOCCOC(=O)C(=C)C,inactive,

SMILES,outcome,AC50
CC(=O)C(C)O (centres undefined),inactive,
CCCC1O[C@@H]2C[C@H]3[C@@H]4CCC5=CC(=O)C=C[C@]5(C)[C@H]4[C@@H](O)C[C@]3(C)[C@]2(C(=O)CO)O1 (some centres undefined),inactive,
O=[N+]([O-])c1ccc(O)cc1C(F)(F)F,,45.6 µM (active)
CCOc1ccc(NC(=O)CC(C)O)cc1 (centres undefined),inactive,
CCCCCCCCCC(C)C=O (centres undefined),inactive,
CCC(=O)O[C@@H]1C[C@H]2CC[C@]1(C)C2(C)C,inactive,
Cc1ccc2c(c1)C(=O)OC2=O,inactive,
O=c1[nH]c(=O)c2cn[nH]c2[nH]1,inactive,
CCCC(=O)C(CC)Sc1ccoc1C (centres undefined),inactive,
CCCCC1(COC(=O)CCC(=O)O)C(=O)N(c2ccccc2)N(c2ccccc2)C1=O,inactive,
C=COCCOCCOC=C,inactive,
CCCC(=O)OCCc1ccccc1,inactive,
CC(=O)O[C@@H]1CC2CCC1(C)C2(C)C (some centres undefined),inactive,
CCCCCCCCCCCC(=O)OC[C@@H](O)[C@H]1OC[C@H](O)[C@H]1O,inactive,
CCCCCC(C)=O,inactive,
C=C[Si]1(C)O[Si](C)(C=C)O[Si](C)(C=C)O[Si](C)(C=C)O1 (centres undefined),inactive,
O=C(CS)OCCOC(=O)CS,,53.3 µM (active)
C=CC(=O)OCCCC,inactive,
COC(=O)c1ccc(OC)cc1,inactive,
